PubChem BioAssay (Tox21)
Inconclusive results are not listed. Activity calls are given as the source filed them. The call rests on the fitted dose curve; in most records, active means well fitted activation curve with a large enough effect in the repeat runs; inconclusive means weak or mixed curves; inactive means flat fitted curve, though single readings scatter.

assay: A CellTox Green Cytotoxicity Assay to monitor cytotoxicity in HEK293 cells - 32 hour (AID 1224881); conditions: CellTox Green fluorescence; series mostly up to 76.8 µM; cytotoxicity increase: at the top concentration; further: nearly all actives have a fitted effect of over 40% in size
Text: National Center for Advancing Translational Sciences [NCATS]
NIH Chemical Genomics Center [NCGC]
U.S. Environmental Protection Agency [EPA]
National Institutes of Environmental Health Sciences [NIEHS]
National Toxicology Program [NTP]
Cell-based models are critical for drug discovery. Determining the natural cytotoxic effects resulting from test compounds is an essential research activity. A CellTox Green Cytotoxicity Assay to monitor cytotoxicity in real time of continues cell culture during 40 hours of the compound treatment was used to screen Tox21 10K library compounds in Hek293 cells. CellTox Green Cytotoxicity Assay is a nonlytic, homogeneous, biofluorescent method to measure cytotoxicity in cell culture after experimental manipulation. The assay system uses a proprietary asymmetric cyanine dye that is excluded from viable cells but preferentially stains the dead cell's DNA. […] Viable cells produce no appreciable increases in fluorescence. Therefore, the fluorescence signal produced by the binding interaction with dead cell DNA is proportional to cytotoxicity.
The mixture of Hek293 cell suspension and reagents were dispensed at 600cells/6 ul/well in 1536-well tissue culture treated black solid bottom plates using a Multidrop dispenser. After the assay plates were incubated at a 37 C/5% CO2 incubator for 5 hours, 23 nL of compounds dissolved in DMSO, positive and negative controls was transferred to the assay plate by a pintool work station. The plates were incubated at 37 C for 40 hours. The fluorescence intensity were measured at 0h, 8h, 16h, 24h, 32h and 40h time points using ViewLux plate reader during compound treatment.
On the % scale 0 is the no-effect control and ±100 the full control effect; potency means the concentration at half of the fitted maximal effect.

Row | SMILES | cytotoxicity increase | Potency
1 | CCOCOCC | -6.48% (inactive) | 
2 | CC(C)(C)c1cc(CCC(=O)NCCCCCCNC(=O)CCc2cc(C(C)(C)C)c(O)c(C(C)(C)C)c2)cc(C(C)(C)C)c1O | -0.383% (inactive) | 
3 | NC(=O)c1ccccc1N | -0.463% (inactive) | 
4 | COCC(=O)O[C@]1(CCN(C)CCCc2nc3ccccc3[nH]2)CCc2cc(F)ccc2[C@@H]1C(C)C |  | 21.3 µM (active)
5 | CCc1c(C(=O)O)c(=O)cnn1-c1ccc(Cl)cc1 | -6.25% (inactive) | 
6 | CC(=O)Nc1ccc(O)cc1 |  | inactive
7 | C/C=C/C(=O)C1=C(C)CCCC1(C)C | 26% (inactive) | 
8 | N[C@@H](CSSC[C@H](N)C(=O)O)C(=O)O | 2.69% [at 0.29 µM] (inactive) | 
9 | CC1=CP(=O)(c2ccccc2)CC1 (stereo not given) | -24.4% (inactive) | 
10 | C=CC(=O)OCCN(CC)CC | -9.53% (inactive) | 
11 | CCCCCCCCCCCCCCCC | -11.5% (inactive) | 
12 | CCN(CC)c1cccc(C)c1 | -5.21% (inactive) | 
13 | CCN(CC)CCOc1ccc(C(O)(Cc2ccc(Cl)cc2)c2ccc(C)cc2)cc1 (stereo not given) |  | 23.9 µM (active)
14 | CC(C)(c1cc(Br)c(O)c(Br)c1)c1cc(Br)c(O)c(Br)c1 |  | inactive
15 | Cc1cccc(C)c1NC(=O)CN1CCN(CCCC(c2ccc(F)cc2)c2ccc(F)cc2)CC1 |  | 19 µM (active)
16 | O=C=NCc1cccc(CN=C=O)c1 | -11.9% [at 15.8 µM] (inactive) | 
17 | Cc1occc1SSc1ccoc1C |  | 54.9 µM (active)
18 | COC(=O)CC(C)CCC=C(C)C (stereo not given) | -0.544% (inactive) | 
19 | CCCC(=O)OCC(COC(=O)CCC)OC(=O)CCC | 2.8% (inactive) | 
20 | CCOC(=O)COc1ccc(C)cc1 | -3.79% (inactive) | 

Row | SMILES | cytotoxicity increase | Potency
21 | CN(C)CCOC(c1ccccc1)c1ccccc1 (tested in a mixture with another compound) | -2.46% (inactive) | 
22 | CN(C)CCCN1c2ccccc2Sc2ccc(C(F)(F)F)cc21 |  | 23.9 µM (active)
23 | CCCCCCCCCCCCCC[n+]1ccccc1 |  | 34.7 µM (active)
24 | Cc1c(C(=O)O)cccc1[N+](=O)[O-] | -14.9% (inactive) | 
25 | Cc1ccc(CCn2c3c(c4cc(Cl)ccc42)CN(C)CC3)cn1 | 7.08% [at 35.3 µM] (inactive) | 
26 | CNC(=O)c1cc(Oc2ccc(NC(=O)Nc3ccc(Cl)c(C(F)(F)F)c3)cc2)ccn1 | 0.614% [at 35.3 µM] (inactive) | 
27 | CC(NCCC(c1ccccc1)c1ccccc1)c1ccccc1 (stereo not given) |  | 21.3 µM (active)
28 | O=S(=O)(O)CCCN1CCOCC1 | -2.96% (inactive) | 
29 | CCCCCCCCC(C)=O | -11.4% (inactive) | 
30 | CCCCCCCC/C=C\CCCCCCCC(=O)NCc1ccc(O)c(OC)c1 | 5% [at 35.3 µM] (inactive) | 
31 | C/C=C/C(=O)Oc1c(CCCCCC(C)C)cc([N+](=O)[O-])cc1[N+](=O)[O-] |  | 38.9 µM (active)
32 | NC(=O)C(=O)N/N=C/c1ccc([N+](=O)[O-])o1 | -5.53% [at 35.3 µM] (inactive) | 
33 | CCCCCCCCCCCCCCCCCO | -22.2% [at 15.8 µM] (inactive) | 
34 | CCOC(/C=C(\C)CCC=C(C)C)OCC | -9.97% (inactive) | 
35 | COc1cc(C(=O)NS(=O)(=O)c2ccccc2C)ccc1Cc1cn(C)c2ccc(NC(=O)OC3CCCC3)cc12 | -1.86% [at 35.3 µM] (inactive) | 
36 | C=CC(=C)CC/C=C(\C)CCC=C(C)C | 1.9% [at 15.8 µM] (inactive) | 
37 | CCN=C1C=CC(=C(c2ccc(N(CC)CC)cc2)c2ccc(N(CC)CC)cc2)c2ccccc21 |  | 13.7 µM (active)
38 | Cc1cccc(Br)c1 | 3.32% (inactive) | 
39 | CC(=O)Oc1ccc(C2(c3ccc(OC(C)=O)cc3)Oc3ccccc3NC2=O)cc1 | -7.58% [at 35.3 µM] (inactive) | 
40 | COC(=O)CC#N | -0.359% (inactive) | 
